# An excerpt weighted towards active compounds, which were near 3.2% of everything screened.
# Rtt109 Vps75: blocks Candida albicans Rtt109/Vps75 acetyltransferase activity; Q5AAJ8; purified Rtt109/Vps75, ThioGlo CoA-SH fluorescence, 4 h; inhibition, % at 34.9 µM; hit rate 0.16% among 330,000;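 active means inhibition of at least 50% in every replicate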
# Target sequence (Q5AAJ8 whole entry, looked up): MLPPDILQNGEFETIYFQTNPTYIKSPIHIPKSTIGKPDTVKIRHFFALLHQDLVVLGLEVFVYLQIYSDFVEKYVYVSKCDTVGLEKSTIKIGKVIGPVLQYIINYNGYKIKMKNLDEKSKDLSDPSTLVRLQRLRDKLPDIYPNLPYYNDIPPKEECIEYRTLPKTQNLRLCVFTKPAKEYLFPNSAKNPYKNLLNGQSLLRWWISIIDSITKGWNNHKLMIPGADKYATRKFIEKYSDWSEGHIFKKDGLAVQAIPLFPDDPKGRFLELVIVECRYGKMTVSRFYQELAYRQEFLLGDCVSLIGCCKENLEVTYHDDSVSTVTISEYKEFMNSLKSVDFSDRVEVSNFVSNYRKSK
# CDK5 p35 inh: blocks human CDK5/p35 kinase activity; AID 488839; Q00535+Q15078; hit rate 0.01% among 330,000; Recombinant CDK5/p35, ADP-Glo luminescence, 60 min; inhibition, % at 10 µM;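 active means highest replicate inhibition of at least 50% and at least 75% of replicates reaching 50%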;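 further: plate controls were DMSO neutral control for no effect and GW8510 at 10 µM for full effect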
# DYRK1A inh: inhibitors of rat Dyrk1A kinase | ADP-Glo luminescence, NFATc1 peptide | inhibition, % at 12.5 µM | hit rate 0.43% among 310,000 | AID 504441; in the data active means inhibition above about 50%;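 further: plate controls were vehicle with enzyme for no effect and no enzyme for full effect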
# esBAF inh: SWI/SNF esBAF complex inhibition; mouse ES cells, Bmi1-luciferase knock-in reporter, 24 h; 100% = twice the neutral-well signal; reporter increase, % at 12.5 µM; hit rate 2% among 350,000; AID 602393; in the data active means activation above about 40%;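 further: 0% = median of the plate's neutral control wells and 100% = double that signal; a rise in the Bmi1 reporter signal indicates esBAF inhibition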
# dFosB activator: enhances mouse delta FosB homodimer DNA binding; P13346; purified delta FosB, TAMRA-CDK5 oligo fluorescence polarization; percent of positive-control signal above neutral wells; activation, % at 25 µM; hit rate 0.99% among 340,000;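 active means mean activation above about 17%, with every replicate also reaching it, limit read from the data, passing the limit was not always enough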
# Target sequence (P13346 whole entry, looked up): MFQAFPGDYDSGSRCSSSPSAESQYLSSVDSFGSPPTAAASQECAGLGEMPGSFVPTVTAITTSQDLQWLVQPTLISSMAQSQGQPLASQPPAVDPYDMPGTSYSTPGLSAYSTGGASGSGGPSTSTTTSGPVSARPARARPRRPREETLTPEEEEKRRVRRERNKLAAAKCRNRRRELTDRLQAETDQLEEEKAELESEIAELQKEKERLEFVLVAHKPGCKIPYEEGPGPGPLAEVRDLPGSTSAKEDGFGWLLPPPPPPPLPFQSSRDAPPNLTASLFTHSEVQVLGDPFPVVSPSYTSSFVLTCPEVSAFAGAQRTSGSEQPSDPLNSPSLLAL
# SMARCA2 activ: SMARCA2 function activation, primary screen; activation, % at 9.1 µM; MG213 cells, MMTV-luciferase reporter, dexamethasone, overnight; hit rate 1% among 370,000; in the data active means activation above about 7.8%;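 further: 0% = vehicle wells and 100% = reference activator wells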
# ADP-Glo artifact: ADP-Glo luciferase interference, Dyrk1A counter-screen; shares compounds with DYRK1A inh; ADP-Glo luciferase artifact assay, no Dyrk1A, luminescence; AC50, µM (highest dose often 12 µM), inactives show at the highest dose activity change, negative = inhibition; 1,300 tested, under 10 active; AID 588348;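 active means fitted half-maximal dose AC50 no more than ten times the top valid tested dose, with luminescence dropping as dose rises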
# The depositor's hits bear a star; ? = inconclusive; . = not tested or not shown.
SMILES,Rtt109 Vps75,CDK5 p35 inh,DYRK1A inh,esBAF inh,dFosB activator,SMARCA2 activ,ADP-Glo artifact
COCCNC(=O)C[C@H]1CC[C@H]2[C@@H](COc3ccc(NC(=O)Cc4ccccc4)cc3C(=O)N2C)O1,.,.,.,-1.2,.,.,.
Cn1nnnc1Sc1ncnc2scc(-c3ccc[nH]3)c12,8.1,-1.1,52.1*,-15.2,-0.2,-0.2,8.2%
O=C(O)c1[nH]c2ccc([N+](=O)[O-])cc2c1-c1ccccc1,?,1.5,52.5*,-6.0,-6.6,-4.5,9.5%
O=C(Nc1ccccn1)c1ccc(=O)[nH]n1,-5.2,-0.4,-0.7,.,1.9,0.8,.
Cc1cccc(S(=O)(=O)N[C@H]2CC[C@@H](CCNC(=O)CCN3CCCCC3)O[C@H]2CO)c1,.,.,.,-4.4,.,.,.
O=C(Cn1cc(COc2ccccc2C(F)(F)F)nn1)c1ccc(O)cc1,3.1,1.5,50.8*,-0.8,-5.2,-3.4,9.0%
Cc1cc(C)c(S(=O)(=O)/N=C2\C=C(Nc3ccc(C(=O)O)cc3)C(=O)c3ccccc32)c(C)c1,24.3,4.2,69.1*,6.6,-16.7,-9.2,6.7%
CS(=O)(=O)c1ccc2c(c1)sc1nc(=O)c(/C=C3/C=CC(=O)C(O)=C3)c(N)n12,7.1,0.0,55.0*,.,-16.4,-0.2,9.9%
C=CC(C)(C)c1c(O)c(CC=C(C)C)c(O)c2c(=O)c3ccc(O)c(O)c3oc12,-1.9,0.4,98.6*,-51.3,-10.0,.,8.1%
CCN(CC)CCCNC(=O)c1cc2c(=O)n(C)c3ccccc3c2n1C,-3.2,-4.7,56.7*,-7.0,-17.0,-1.3,7.1%
COc1ccc(N(CC(=O)Nc2ccc3c(c2)OCCO3)S(=O)(=O)c2c(C)nn(C)c2C)cc1,9.4,-0.6,56.2*,1.5,-10.4,-0.2,10.7%
O=C([C@H]1[C@H](CO)[C@H]2Cn3c(ccc(-c4ccccc4)c3=O)[C@H]2N1Cc1cocn1)N1CCCCC1,.,.,.,6.7,.,.,.
c1nc2sc3c(c2c2nnnn12)CCCC3,-4.3,1.6,50.3*,-8.6,-1.5,0.3,8.2%
CCCCNC(=S)Nc1ccc2cn[nH]c2c1,2.1,3.0,80.7*,.,-3.2,-2.6,-2.0%
C[C@H]1CN([C@@H](C)CO)C(=O)Cc2cc(NC(=O)CCN3CCOCC3)ccc2O[C@@H]1CN(C)CC1CC1,.,.,.,0.5,.,.,.
O=[N+]([O-])c1ccccc1-c1cc(-c2ccccc2O)n[nH]1,-4.9,-0.3,50.9*,55.1*,-7.5,2.6,11.2%
CN(C)C(=O)C[C@H]1CC[C@@H]2[C@H](COc3ccc(NC(=O)c4ccc(F)c(F)c4)cc3C(=O)N2C)O1,.,.,.,-2.1,.,.,.
COCC(=O)Nc1ccc2c(c1)C(=O)N(C)C[C@@H](OC)[C@H](C)CN(CC1CC1)[C@@H](C)CO2,.,.,.,1.1,.,.,.
O=C(C[C@@H]1CC[C@@H]2[C@H](COC[C@@H](O)CN2Cc2nccs2)O1)NCc1ccc(Cl)cc1,.,.,.,0.0,.,.,.
C[C@H]1CN([C@@H](C)CO)C(=O)c2c(c3ccccc3n2C)-c2ccccc2CO[C@@H]1CN(C)CC1CC1,.,.,.,-6.3,.,.,.
O=c1c(O)c(-c2ccc(O)cc2)oc2cc(O)cc(O)c12,13.8,2.2,59.0*,34.8,6.4,3.1,7.2%
COc1ccc(-n2c(Cn3c(=O)sc4ccccc43)nnc2SCC(=O)N2CCOCC2)cc1,-1.4,0.1,55.9*,3.1,-9.4,-1.6,7.5%
CCN(CC)C(=O)/C=C/c1ccccc1,-0.7,0.6,0.4,.,-2.0,3.6,.
CC(=O)N1[C@@H](CO)[C@H](c2ccccc2)[C@@H]1CN(C(=O)NC(C)C)C1CCCC1,.,.,.,1.3,.,.,.
Cc1noc(C)c1S(=O)(=O)Nc1ccc2c(c1)C(=O)N([C@@H](C)CO)C[C@@H](C)[C@@H](CN(C)S(=O)(=O)c1ccc(F)cc1)O2,.,.,.,5.2,.,.,.
SMILES,Rtt109 Vps75,CDK5 p35 inh,DYRK1A inh,esBAF inh,dFosB activator,SMARCA2 activ,ADP-Glo artifact
O=C(CSc1nnnn1-c1ccc(O)cc1)Nc1ccc(N2CCOCC2)c(Cl)c1,5.4,0.3,51.0*,-9.6,-8.0,-2.5,7.7%
O=C(N[C@H]1CC[C@H](CCn2cc(C3(O)CCCC3)nn2)O[C@@H]1CO)C1CC1,.,.,.,-24.1,.,.,.
Cc1noc(C)c1S(=O)(=O)N(C)C[C@H]1OCc2ccccc2-c2ccccc2C(=O)N([C@@H](C)CO)C[C@H]1C,.,.,.,-0.8,.,.,.
Cc1cc(C)cc(N=C2NC(=O)/C(=C/c3cccs3)S2)c1,32.4,0.2,-63.3,.,-2.2,2.0,.
Cc1noc(NS(=O)(=O)c2ccc(NC(=O)c3oc4ccc(Cl)cc4c3C)cc2)c1C,26.9,-2.2,64.3*,-1.0,11.8,4.9,10.2%
Cc1ccc([N+](=O)[O-])cc1N,-1.9,-3.5,-1.2,.,-2.4,5.1,.
COc1cc(NC(=O)c2cc(C(C)C)on2)c(OC)cc1Cl,9.8,0.9,-0.9,1.9,-9.3,-2.4,.
C[C@H]1CN([C@@H](C)CO)C(=O)c2cc(NS(=O)(=O)c3ccc(Cl)cc3)ccc2O[C@@H]1CN(C)S(=O)(=O)c1ccc(Cl)cc1,.,.,.,-1.6,.,.,.
O=C(C[C@H]1C[C@H]2c3cc(NS(=O)(=O)c4ccc(F)cc4)ccc3O[C@H]2[C@H](CO)O1)NCC1CC1,.,.,.,-19.1,.,.,.
CCOC(=O)c1cnc2ccc(C)cc2c1Nc1ccc(N2CCOCC2)cc1,15.0,6.3,60.8*,.,-3.6,-1.0,8.3%
Cc1nn(C)cc1NC(=O)C[C@@H]1CC[C@H]2[C@@H](COc3ccc(NC(=O)C(C)C)cc3C(=O)N2C)O1,.,.,.,-4.3,.,.,.
COCCNC(=O)c1cc2cc3ccc(OC)cc3nc2o1,6.3,-0.3,58.2*,30.4,-18.9,5.5,9.5%
O=C1c2ccccc2C(=O)c2[nH]cnc21,2.3,0.9,56.5*,-4.0,1.9,-0.2,7.3%
S=C(Nc1cccnc1)Nc1cccc2cnccc12,5.4,8.8,60.1*,-6.9,3.4,-1.7,9.4%
COc1ccc(S(=O)(=O)Nc2ccc3c(c2)C(=O)N([C@@H](C)CO)C[C@@H](C)[C@@H](CN(C)C(=O)CCC(F)(F)F)OCCCC[C@H](C)O3)cc1,.,.,.,-0.1,.,.,.
O=C1C2C(c3ccccc3)CC=CC2[C@H](c2ccoc2)N1Cc1ccccc1 (some centres not stated),11.8,0.5,59.9*,-4.7,3.3,-1.6,11.0%
Oc1ccc(/C=N/n2c(-c3ccccc3)n[nH]c2=S)cc1,11.9,6.9,55.2*,-2.6,1.3,-2.4,8.6%
COC(=O)c1cc(C)nc2c1C(=O)C(=O)C=C2N1CCOCC1,6.0,4.7,60.6*,-44.6,-6.0,-8.2,8.2%
O=C(c1ccc(F)cc1)N1CC[C@@H]2[C@H](CO)Nc3ccc(C#Cc4ccccc4F)cc3[C@@H]21,.,.,.,4.6,.,.,.
COc1ccc(C#Cc2ccc3c(c2)O[C@@H](CN(C)C(C)=O)[C@@H](C)CN([C@@H](C)CO)S3(=O)=O)cc1,.,.,.,10.6,.,.,.
O=C(Nc1ccc(F)cc1F)Nc1ccc(F)cc1F,12.0,1.3,0.8,.,4.8,1.3,.
